What all share (assay): NCI-60 one-dose screen, 48 h (100 = growth as untreated, 0 = no growth, -100 = all killed)
In one experiment the test system is HCT-15 colon. As to conditions: 10 µM unless noted.
The test system of the next experiment is HT29 colon. As to conditions: 10 µM unless noted.
In a further experiment the test system is SNB-75 CNS. As to conditions: 10 µM unless noted.
The subject of the next experiment is SNB-19 CNS. The note with it: 10 µM unless noted.
For the next experiment, the system named is U251 CNS. As to conditions: 10 µM unless noted.
The subject of the next experiment is PC-3 prostate. As to conditions: 10 µM unless noted.
Another experiment has as its system SK-MEL-5 melanoma. As to conditions: 10 µM unless noted.
A further experiment has as its system UACC-62 melanoma. As to conditions: 10 µM unless noted.
Another experiment deals with LOX IMVI melanoma. As to conditions: 10 µM.
The test system of a further experiment is SK-MEL-2 melanoma. The note with it: 10 µM unless noted.
A further experiment has as its system SN12C renal. The note with it: 10 µM unless noted.
For the next experiment, the system named is UO-31 renal. The note with it: 10 µM unless noted.
For the next experiment, the system named is ACHN renal. The note with it: 10 µM unless noted.
For the next experiment, the system named is CAKI-1 renal. As to conditions: 10 µM unless noted.
Another experiment deals with A498 renal. The note with it: 10 µM unless noted.
A further experiment concerns CCRF-CEM leukemia. As to conditions: 10 µM unless noted.
In another experiment the test system is MOLT-4 leukemia. As to conditions: 10 µM unless noted.
A further experiment has as its system TK-10 renal. The note with it: 10 µM unless noted.
In a further experiment the test system is EKVX NSCLC. As to conditions: 10 µM unless noted.
For the next experiment, the system named is SK-MEL-28 melanoma. As to conditions: 10 µM unless noted.

Compounds without any hit were thinned out: in the full panel of roughly 83,000, 20% have a hit.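 Single-concentration screen, 48 h exposure, 96-well plates. Endpoint: percent growth. Below 10 = active.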 Unmarked numbers belong to inactive results. Calls of active or inactive are those of the source.

`COC1=CC(=O)c2c(O)c3c(c(O)c2C1=O)CC(C)(O)OC3` (stereo not given): the growth in the experiment on HCT-15 colon is 0.909% (active); in the experiment with HT29 colon it was -10.8% (active); with SNB-75 CNS, 41.8%; in the experiment on SNB-19 CNS, 7.01% (active); with U251 CNS it was 17.3%; with PC-3 prostate, 8.93% (active). Besides, the growth with SK-MEL-5 melanoma is -92.4% (active); with UACC-62 melanoma, -14.2% (active); in the experiment on LOX IMVI melanoma, 11.4%; in the experiment on SK-MEL-2 melanoma, -6.4% (active); with SN12C renal, 34.7%; with UO-31 renal, 33.8%. Besides, the growth in the experiment on ACHN renal was 27.6%; with CAKI-1 renal, 34.4%; in the experiment with A498 renal, 68.3%; with CCRF-CEM leukemia, 19.5%; with MOLT-4 leukemia, 14.5%.

In the case of `COc1ccc2c(c1OC)OCC(CN(C)C)C2=O` (stereo not given), the growth was -58.5% (active) with HCT-15 colon; 73.3% with HT29 colon; 93.4% in the experiment on SNB-75 CNS; 99.1% with SNB-19 CNS; 103% with U251 CNS; 98.3% with PC-3 prostate. In addition, the growth was 101% in the experiment on SK-MEL-5 melanoma; 95.9% with UACC-62 melanoma; 87% with LOX IMVI melanoma; 112% in the experiment on SK-MEL-2 melanoma; 98.5% in the experiment on SN12C renal; -72.5% (active) in the experiment with UO-31 renal. Further, the growth was 90.7% in the experiment with TK-10 renal; 54.2% with ACHN renal; 94.4% in the experiment with CAKI-1 renal; 104% in the experiment on A498 renal; 60% in the experiment with CCRF-CEM leukemia; 61.1% with MOLT-4 leukemia.

In the case of `Cc1ccc(/C=C2\CNC/C(=C\c3ccc(C)cc3)C2=O)cc1`, the growth in the experiment on HCT-15 colon was -33.8% (active); in the experiment with HT29 colon it was -35.8% (active); with SNB-75 CNS, 29%; with SNB-19 CNS, -52.6% (active); in the experiment on U251 CNS, -63.4% (active); in the experiment on PC-3 prostate, 6.55% (active). Also, the growth in the experiment on SK-MEL-5 melanoma is -96.7% (active); with UACC-62 melanoma, -89% (active); with LOX IMVI melanoma, -69.2% (active); in the experiment with SK-MEL-2 melanoma, 61%; with EKVX NSCLC it was -67.4% (active); with SN12C renal, -61.3% (active). For the same compound, the growth was -81.2% (active) with UO-31 renal; 16.9% in the experiment on TK-10 renal; -82.5% (active) with ACHN renal; -44.1% (active) with CAKI-1 renal; -3.56% (active) with CCRF-CEM leukemia; -11.4% (active) in the experiment with MOLT-4 leukemia.

Take `Nc1nc(-c2ccccc2)nc(N)c1N=O`: the growth is 53.6% in the experiment with HCT-15 colon; 14.5% in the experiment on HT29 colon; 44.8% with SNB-75 CNS; 88.7% with SNB-19 CNS; 52.4% in the experiment on U251 CNS; 79.9% in the experiment on PC-3 prostate. In addition, the growth in the experiment on SK-MEL-5 melanoma was 100%; in the experiment on UACC-62 melanoma, 71.8%; in the experiment with SK-MEL-28 melanoma, 75.3%; in the experiment with SK-MEL-2 melanoma, 88%; in the experiment with SN12C renal, 74%; in the experiment on UO-31 renal, 45.8%. Also, the growth is 51.6% in the experiment with TK-10 renal; 58.9% with ACHN renal; 32.4% with CAKI-1 renal; 112% in the experiment on A498 renal; 34.8% with CCRF-CEM leukemia; 58.1% with MOLT-4 leukemia.

In the case of `CCc1cnc2ccccc2c1/C=C/c1ccc(N(C)C)cc1`, the growth with HCT-15 colon is 26%; in the experiment with HT29 colon, 5.62% (active); with SNB-75 CNS, 43.4%; in the experiment on SNB-19 CNS, 41.1%; in the experiment with U251 CNS, 26%; with PC-3 prostate it was 54.7%. For the same compound, the growth was 46.6% in the experiment on SK-MEL-5 melanoma; 25.3% with UACC-62 melanoma; 59.9% in the experiment on SK-MEL-28 melanoma; 30.3% with SK-MEL-2 melanoma; 52.3% in the experiment with SN12C renal; 44.6% in the experiment on UO-31 renal. Also, the growth with TK-10 renal was 57.1%; in the experiment on ACHN renal, 60.3%; with CAKI-1 renal it was 51.6%; in the experiment with A498 renal, 34%; in the experiment with CCRF-CEM leukemia, 32.9%; in the experiment on MOLT-4 leukemia it was 33.9%.

Consider `CC(C)N=C(N)/N=C(\N)Nc1ccc2ccc3ccccc3c2c1`, for which the growth in the experiment on HCT-15 colon was -91.5% (active); in the experiment on HT29 colon, -84.4% (active); with SNB-75 CNS, -20.7% (active); in the experiment on SNB-19 CNS, -92.6% (active); with U251 CNS, -67.9% (active); with PC-3 prostate it was -7.75% (active). The growth with SK-MEL-5 melanoma is -98.1% (active); in the experiment with UACC-62 melanoma it was -75.6% (active); with SK-MEL-28 melanoma, -78.2% (active); in the experiment with SK-MEL-2 melanoma it was -81.8% (active); with EKVX NSCLC, -91.2% (active); in the experiment with SN12C renal, -84.6% (active). For the same compound, the growth is -58.4% (active) in the experiment with UO-31 renal; -89.6% (active) with TK-10 renal; -89.2% (active) in the experiment with ACHN renal; -81.1% (active) in the experiment on CAKI-1 renal; -73.7% (active) in the experiment with A498 renal; 12.3% in the experiment with CCRF-CEM leukemia. For the same compound, the growth with MOLT-4 leukemia is -3.58% (active).

For the compound `CCC(C)C(N)C(=O)NC(CC(N)=O)C(=O)NC(CC(C)C)C(=O)NC(CCCCN)C(=O)NC(C)C(=O)NC(CC(C)C)C(=O)NC(C)C(=O)NC(C)C(=O)NC(CC(C)C)C(=O)NC(C)C(=O)NC(CCCCN)C(=O)NC(CCCCN)C(=O)NC(C(=O)NC(CC(C)C)C(N)=O)C(C)CC` (stereo not given), the growth with HCT-15 colon is 101%; with HT29 colon it was 105%; in the experiment with SNB-75 CNS, 85.3%; with SNB-19 CNS, 98.1%; in the experiment on U251 CNS, 69.9%; with PC-3 prostate, 80.5%. The growth is 3.42% (active) in the experiment with SK-MEL-5 melanoma; 9.79% (active) in the experiment on UACC-62 melanoma; 101% in the experiment with LOX IMVI melanoma; 115% in the experiment with SK-MEL-2 melanoma; 89.5% with SN12C renal; 97.4% in the experiment on UO-31 renal. Further, the growth in the experiment on TK-10 renal is 106%; in the experiment on ACHN renal, 87.3%; in the experiment on CAKI-1 renal it was 85.3%; in the experiment with CCRF-CEM leukemia, 83.8%; in the experiment with MOLT-4 leukemia, 94%.

For the compound `CCCCCCCCCCCCSC(=N)N`, the growth with HCT-15 colon is -21.4% (active); with HT29 colon it was -64.4% (active); in the experiment on SNB-75 CNS, 8.5% (active); with SNB-19 CNS, 69%; in the experiment on U251 CNS, -10.1% (active); in the experiment with PC-3 prostate, 33%. Besides, the growth in the experiment with SK-MEL-5 melanoma is 38.5%; in the experiment on UACC-62 melanoma, 107%; in the experiment on LOX IMVI melanoma, -70.8% (active); in the experiment on SK-MEL-28 melanoma, 52.7%; in the experiment with SN12C renal, 51.3%; in the experiment on UO-31 renal, -27.2% (active). The growth with TK-10 renal was 87.4%; with ACHN renal it was -12.6% (active); in the experiment on CAKI-1 renal it was -7.66% (active); with A498 renal, 80.8%; with CCRF-CEM leukemia, -22.8% (active); in the experiment with MOLT-4 leukemia, -37.1% (active).

Consider `CCOC(=O)C1(C)CCCC1N` (stereo not given), for which the growth with HCT-15 colon is 108%; in the experiment with HT29 colon it was 116%; in the experiment with SNB-75 CNS, 86.3%; in the experiment with SNB-19 CNS it was 93.6%; in the experiment with U251 CNS, 110%; in the experiment with PC-3 prostate, 104%. Further, the growth with SK-MEL-5 melanoma was 98%; in the experiment with UACC-62 melanoma it was 91.6%; with SK-MEL-28 melanoma, 109%; in the experiment with SK-MEL-2 melanoma it was 113%; with SN12C renal it was 101%; with UO-31 renal, 83.7%. The growth in the experiment with ACHN renal is 106%; in the experiment on CAKI-1 renal it was 87.6%; in the experiment with A498 renal, 106%; in the experiment with CCRF-CEM leukemia, 103%; with MOLT-4 leukemia it was 103%.
